In PubChem BioAssay (NCI) one finds growth data, which are given here for twelve molecules.

Some test systems named below: RPMI-8226 leukemia; OVCAR-8 ovarian; OVCAR-5 ovarian; OVCAR-4 ovarian; SK-OV-3 ovarian; IGROV1 ovarian; OVCAR-3 ovarian; HS 578T breast; NCI/ADR-RES ovarian; T-47D breast.
Common to all, as to assay: NCI-60 one-dose screen, 48 h (100 = growth as untreated, 0 = no growth, -100 = all killed)
Common to all, as to settings: 10 µM unless noted

Each structure is given as a SMILES string. The panel holds about 83,000 compounds, 20% with a hit somewhere; the sample as a whole holds those more often.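 Compound tested at a single concentration for 48 hours in 96-well plates; a percent growth value below 10 was scored as active.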 Activity calls are given as the source filed them.

On to `O=[N+]([O-])c1ccc(Oc2ccc(-c3ccccc3)cc2)cc1`, for which the growth is 75.2% (inactive) in the experiment on RPMI-8226 leukemia; 92.1% (inactive) in the experiment on OVCAR-8 ovarian; 99.2% (inactive) with OVCAR-5 ovarian; 69.6% (inactive) with OVCAR-4 ovarian; 92.6% (inactive) in the experiment on SK-OV-3 ovarian; 85.3% (inactive) with IGROV1 ovarian. In addition, the growth in the experiment with OVCAR-3 ovarian was 99.3% (inactive); with HS 578T breast it was 93.2% (inactive); in the experiment on NCI/ADR-RES ovarian, 91.8% (inactive); in the experiment on T-47D breast, 60.6% (inactive).
For `COc1cc2c(cc1OCCCOc1cc3c(cc1OC)C(=O)N1CC(F)(F)C[C@H]1C=N3)N=C[C@@H]1CC(F)(F)CN1C2=O`, the growth is -30.7% (active) in the experiment on RPMI-8226 leukemia; 17.8% (inactive) in the experiment with OVCAR-8 ovarian; 14.2% (inactive) with OVCAR-5 ovarian; 35.2% (inactive) in the experiment with OVCAR-4 ovarian; 46.2% (inactive) in the experiment with SK-OV-3 ovarian; 0.757% (active) in the experiment on IGROV1 ovarian. Also, the growth in the experiment on OVCAR-3 ovarian was 22.8% (inactive); with HS 578T breast, -8.37% (active); in the experiment with NCI/ADR-RES ovarian, 76.9% (inactive); with T-47D breast it was 27.7% (inactive).
As to `COc1ccc(NC(=O)c2ccc(Nc3ncnc4[nH]c(C)c(C)c34)cc2)cc1`, the growth is 111% (inactive) with RPMI-8226 leukemia; 98.9% (inactive) with OVCAR-8 ovarian; 108% (inactive) in the experiment with OVCAR-5 ovarian; 126% (inactive) in the experiment on OVCAR-4 ovarian; 109% (inactive) in the experiment with SK-OV-3 ovarian; 110% (inactive) with IGROV1 ovarian. Further, the growth was 103% (inactive) with OVCAR-3 ovarian, 113% (inactive) in the experiment with HS 578T breast, 103% (inactive) with NCI/ADR-RES ovarian and 89.2% (inactive) in the experiment with T-47D breast.
For `CC(=O)ON1CCCC(P(=O)(OCOC(=O)C(C)(C)C)OCOC(=O)C(C)(C)C)C1=O` (stereo not given), the growth was -47.5% (active) with RPMI-8226 leukemia; -0.681% (active) with OVCAR-8 ovarian; 17.7% (inactive) with OVCAR-5 ovarian; 13.3% (inactive) in the experiment on OVCAR-4 ovarian; 6.56% (active) with SK-OV-3 ovarian; -28.4% (active) in the experiment with IGROV1 ovarian. The growth is 2.58% (active) in the experiment on OVCAR-3 ovarian, 1.28% (active) in the experiment on HS 578T breast, -2.01% (active) in the experiment on NCI/ADR-RES ovarian and 16.4% (inactive) with T-47D breast.
Take `O=C(O)COc1ccc2c(=O)c3sc4c(=O)c5ccccc5c(=O)c4c3c(=O)c2c1`: the growth in the experiment with RPMI-8226 leukemia is 43.6% (inactive); in the experiment on OVCAR-8 ovarian, 43.8% (inactive); with OVCAR-5 ovarian, -53.7% (active); in the experiment with OVCAR-4 ovarian, 27.8% (inactive); in the experiment on SK-OV-3 ovarian it was 88.1% (inactive); in the experiment on IGROV1 ovarian, 36.6% (inactive). For the same molecule, the growth in the experiment on OVCAR-3 ovarian was 1.75% (active); in the experiment on HS 578T breast it was -10.1% (active); in the experiment on NCI/ADR-RES ovarian it was 40.8% (inactive); in the experiment on T-47D breast it was 74.1% (inactive).
Consider `C=C1C(=O)O[C@H]2[C@H]1CC/C(COC(=O)c1cn(C)c3ccccc13)=C\CC[C@@]1(C)O[C@@H]21`, for which the growth was -29.5% (active) in the experiment with RPMI-8226 leukemia; -20.5% (active) in the experiment on OVCAR-8 ovarian; -25.5% (active) in the experiment on OVCAR-5 ovarian; -33.6% (active) in the experiment with OVCAR-4 ovarian; 63% (inactive) in the experiment on SK-OV-3 ovarian; -47.6% (active) with IGROV1 ovarian. In addition, the growth was -72.1% (active) in the experiment with OVCAR-3 ovarian, 12.7% (inactive) in the experiment on HS 578T breast, 3.25% (active) with NCI/ADR-RES ovarian and -56.3% (active) in the experiment with T-47D breast.
In the case of `O=CN1N=C(c2ccc(Cl)cc2)CC1c1cccc(Nc2ccnc3cc(C(F)(F)F)ccc23)c1` (stereo not given), the growth is 26.4% (inactive) in the experiment on RPMI-8226 leukemia; 52.8% (inactive) in the experiment on OVCAR-8 ovarian; 99.7% (inactive) in the experiment on OVCAR-5 ovarian; 36.1% (inactive) in the experiment on OVCAR-4 ovarian; 72.4% (inactive) in the experiment on SK-OV-3 ovarian; 74.2% (inactive) in the experiment on IGROV1 ovarian. The growth with OVCAR-3 ovarian is 62.2% (inactive); with HS 578T breast, 87.7% (inactive); with NCI/ADR-RES ovarian, 55.4% (inactive); in the experiment with T-47D breast it was 42.6% (inactive).
For the molecule `O=C(O)c1cn(C2CC2)c2cc(N3CCN(Cc4nnc(Nc5ccccc5)o4)CC3)c(F)cc2c1=O`, the growth was 106% (inactive) with RPMI-8226 leukemia; 108% (inactive) with OVCAR-8 ovarian; 94% (inactive) in the experiment with OVCAR-5 ovarian; 101% (inactive) in the experiment on OVCAR-4 ovarian; 108% (inactive) in the experiment on SK-OV-3 ovarian; 95.9% (inactive) in the experiment on IGROV1 ovarian. For the same molecule, the growth in the experiment with OVCAR-3 ovarian was 101% (inactive); with HS 578T breast, 98% (inactive); in the experiment with NCI/ADR-RES ovarian, 107% (inactive); in the experiment on T-47D breast, 85.4% (inactive).
On to `COc1ccc(C2N(c3cc(OC)c(OC)c(OC)c3)C(=O)C2(F)F)cc1F` (stereo not given), for which the growth in the experiment on RPMI-8226 leukemia was 20.8% (inactive); in the experiment with OVCAR-8 ovarian, 44.1% (inactive); with OVCAR-5 ovarian, 78.7% (inactive); in the experiment with OVCAR-4 ovarian, 58.3% (inactive); in the experiment with SK-OV-3 ovarian, 75.5% (inactive); with IGROV1 ovarian it was 44.2% (inactive). The growth is 17.6% (inactive) in the experiment with OVCAR-3 ovarian, 21.9% (inactive) in the experiment on HS 578T breast, 32.9% (inactive) with NCI/ADR-RES ovarian and 65.7% (inactive) in the experiment on T-47D breast.
On to `CCCn1c(N)c(C(N)=O)sc1=S`, for which the growth was 94.5% (inactive) with RPMI-8226 leukemia; 106% (inactive) in the experiment with OVCAR-8 ovarian; 90.8% (inactive) with OVCAR-5 ovarian; 111% (inactive) in the experiment with OVCAR-4 ovarian; 103% (inactive) in the experiment on SK-OV-3 ovarian; 100% (inactive) in the experiment with IGROV1 ovarian. Besides, the growth was 103% (inactive) in the experiment on OVCAR-3 ovarian, 95.7% (inactive) with HS 578T breast, 104% (inactive) in the experiment with NCI/ADR-RES ovarian and 94.8% (inactive) in the experiment with T-47D breast.
`O=C(NCc1ccccc1)c1ccc2c(c1)NC(=O)[C@@H]1CCCN21`: the growth with RPMI-8226 leukemia was 105% (inactive); in the experiment on OVCAR-8 ovarian, 106% (inactive); in the experiment on OVCAR-5 ovarian, 100% (inactive); with OVCAR-4 ovarian it was 112% (inactive); in the experiment with SK-OV-3 ovarian, 111% (inactive); with IGROV1 ovarian, 104% (inactive). Also, the growth is 101% (inactive) in the experiment on OVCAR-3 ovarian, 90.7% (inactive) with HS 578T breast, 98.3% (inactive) in the experiment on NCI/ADR-RES ovarian and 108% (inactive) with T-47D breast.
For `COc1ccc(N(C)c2nc(Cl)nc3ccn(C)c23)cc1`, the growth in the experiment on RPMI-8226 leukemia is 6.35% (active); in the experiment with OVCAR-8 ovarian, 0.816% (active); with OVCAR-5 ovarian it was 30.6% (inactive); in the experiment with OVCAR-4 ovarian, 36.6% (inactive); with SK-OV-3 ovarian, 7.76% (active); with IGROV1 ovarian, 26.1% (inactive). The growth with OVCAR-3 ovarian was -12.3% (active); in the experiment with HS 578T breast, 36.8% (inactive); with NCI/ADR-RES ovarian, 3.41% (active); with T-47D breast, 74.9% (inactive).
